Data from PubChem BioAssay AID1016 (Sanford-Burnham Center for Chemical Genomics, 2008).
The whole screen tested about 200,000 compounds, of which about 330 (0.17%) were called active. The sample holds actives, similar compounds and a random draw of the others, so the mix is not that of the screen. Values without a mark were called inactive.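 Rule for the calls: active = activation factor of 2 or more at 20 µM, a signal rise over negative controls twice the positive control's; inactive = the rest.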

Tested on: alkaline phosphatase, intestinal [Bos taurus]
Assay: IAP enzyme activity enhancers – biochemical, bovine IAP, CDP-star luminescence, primary screen (AID 1016)
Conditions: purified bovine IAP, 30 min, at 20 µM, hits give high values, fold of DMSO-control signal, blank-subtracted

Question: How did the activation factor turn out when `CCCCCCCCc1c(O)nc(-n2[nH]c(C)c(CCO)c2=O)[nH]c1=O` was run?
Answer: 1.2

Question: How did the activation factor turn out when `COc1ccc(-c2nc(N)sc2C2(O)C(=O)Nc3c(Br)cc(F)cc32)cc1OC` (stereo not given) was run?
Answer: 1

Question: How did the activation factor turn out when `CCc1cc(-c2n[nH]c(=S)n2CC(C)C)cs1` was run?
Answer: 1

Question: How did the activation factor turn out when `N#Cc1c(-c2ccc(Cl)cc2)c2c([nH]c1=S)CCCC2` was run?
Answer: 0.8

Question: Which activation factor does the source give for `O=C(COC(=O)c1cc([N+](=O)[O-])ccc1NCc1ccccc1)NC1CCCCC1` here?
Answer: 1

Question: `CCS(=O)(=O)N1Cc2ccccc2CC1C(=O)Nc1nc2ccc(F)cc2s1` (stereo not given) was tested. Which activation factor did it give?
Answer: 1

Question: Which activation factor does the source give for `O=C1C2C3C=CC(C3)C2C(=O)N1c1ccc(-c2nc3ccccc3c(=O)o2)cc1` (stereo not given) here?
Answer: 1.1

Question: For `N#C/C(=C/c1cccc([N+](=O)[O-])c1)c1nnc2n1CCCCC2`, which activation factor is on record?
Answer: 0.5

Question: Which activation factor does the source give for `Cc1cc(Br)ccc1SCC(=O)OCC(=O)NCc1ccc2c(c1)OCO2` here?
Answer: 0.8

Question: How did the activation factor turn out when `CN(CCc1ccccn1)C(=O)CCC1CCCN(Cc2ccccc2OC(F)F)C1` (stereo not given) was run?
Answer: 1.1

Question: Which activation factor does the source give for `CCn1c(SCC(=O)Nc2ccc3c(c2)OCCO3)nc2c(c1=O)SC(C)C2` (stereo not given) here?
Answer: 1

Question: Which activation factor does the source give for `Cc1c(NC(=O)CCC2CCCCC2)cc(C(=O)N2CCOCC2)cc1[N+](=O)[O-]` here?
Answer: 0.9

Question: With `CC(C)C[C@H](NC(=O)Nc1cccc(C(F)(F)F)c1)C(=O)O` as the compound, how does the activation factor read?
Answer: 4.4 (active)

Question: With `CSc1ccc(C(=O)C2CCCN(C(=O)c3ccc(C)nc3)C2)cc1` (stereo not given) as the compound, how does the activation factor read?
Answer: 1

Question: How did the activation factor turn out when `OCCCN1c2ccccc2Nc2nnc(-c3ccccc3)cc21` was run?
Answer: 9 (active)

Question: For `CCOC(=O)C1(Cc2cccc(OC)c2)CCN(C(C)COC)CC1` (stereo not given), which activation factor is on record?
Answer: 1

Question: With `Cc1ccccc1C1=NC(C(F)(F)F)(C(F)(F)F)c2c(n(-c3ccc(F)cc3)c(=O)[nH]c2=O)N1` as the compound, how does the activation factor read?
Answer: 0.9

Question: How did the activation factor turn out when `Cc1cccc(CSc2nnc(C)c(=O)n2N)c1` was run?
Answer: 1.1

Question: Which activation factor does the source give for `COc1ccc(-n2c(C)cc(C(=O)CN3C(=O)NC4(CCc5ccccc54)C3=O)c2C)cc1` (stereo not given) here?
Answer: 1

Question: With `O=C(NCCC1=CCCCC1)C1CCN(Cc2cnn(-c3ccccc3)c2-n2cccc2)CC1` as the compound, how does the activation factor read?
Answer: 2.5 (active)
